Records with an inconclusive call do not appear. Where a call stands in place of a potency, no number is given. Activity calls are given as the source filed them. Calls follow the shape of the dose curve; as a rule, active = well fitted cell-killing curve with a large enough effect; inconclusive = small, poorly fitted or top-dose-only effect, or effect the other way; inactive = no such curve, though single readings can be large or run the other way.
Potency is read from the fitted curve at half-maximal effect.

A short description of this test: Cell Viability - LYMP2-004 (AID 966). Also: nearly all actives have a fitted effect of over 65% in size. To be noted: LYMP2-004 lymphoblastoid cell viability, qHTS; series mostly up to 92.2 µM. An excerpt:
NIH Chemical Genomics Center [NCGC]
NIH Molecular Libraries Screening Centers Network [MLSCN]
National Institutes of Environmental Health Sciences [NIEHS]
National Toxicology Program [NTP]
We have developed a 1536-well cell-based assay for quantitative high throughput screening (qHTS) against a number of cell lines to determine in vitro cytotoxicity of small molecules. This particular assay uses a human lymphoblastoid cell line (LYMP2-004) purchased from Coriell Institute for Medical Research.
NCGC Assay Protocol Summary:
The CellTiter-Glo luminescent cell viability assay (Promega) is a homogeneous method to measure the number of viable cells in culture. The end point readout of this assay is based on quantitation of intracellular ATP, an indicator of metabolic activity, using the luciferase reaction. Luciferase catalyzes the oxidation of beetle Luciferin to oxyluciferin and light in the presence of ATP. The luminescent signal is proportional to amount of ATP present.
Using the CellTiter-Glo luminescent cell viability assay, the amount of cellular ATP was measured in the lymphoblastoid cell line with complete culture medium following compound treatment for 24 hours. The assay was performed in opaque white Kalypsys 1536-well plates. In the screen, tetraoctylammonium bromide was used as positive control. Library compounds were measured for their ability to cause acute toxicity in the cell line, as reflected by a decrease in intracellular ATP levels, in a concentration-dependent manner. […] AC50 values were determined from concentration-response data modeled with the standard Hill equation.
qHTS protocol for CellTiter Glo lymphoblastoid cellular assay
[Step] [Parameter] [Value] [Description]
1. Reagent; 5 uL; 2500 lymphoblastoid cells/well
2. Time; 5 hr; 37 C incubation
4. Controls; 23 nL; Tetraoctylammonium bromide 6.4pM to 92 uM
5. Time; 24 hr; 37 C incubation
6. Reagent; 5 uL; CellTiter Glo reagent
7. Time; 30 min; Room Temperature
8. Detection; Luminescence; Viewlux plate reader
Keywords: cell viability, cytotoxicity, lymphoblastoid cell line, luminescence, NTPHTS, NTPHTS_NCGC, NIEHS, DSSTox, MLSMR, MLSCN, NIH Roadmap, qHTS, NCGC
(In general: In qHTS, concentration-response curves come from the screen itself.)
Regarding `CC12CCC(CC1=O)C2(C)C` (stereo not given), the Potency entry is “inactive”.
In the case of `CN(C)C=O` it was “inactive”; in that of `Cc1ccc([N+](=O)[O-])cc1N`, “inactive”.
Regarding `CC(C)=CCCC(C)CCO` (stereo not given), the Potency result was “inactive”.
For `Cc1ccccc1C`, the Potency entry was “inactive”.
To `CC1=CC(C)(C)Nc2ccccc21` belongs “inactive”; to `COC(=O)c1ccc(C=O)cc1`, “inactive”.
Take `CCCN(CCC)C(=O)SCC`: the Potency result was “inactive”.
Turning to `CCCCCCCCCCCCCC(=O)O`, the Potency result is “inactive”.
In the case of `CC(=O)OC/C=C(\C)CCC=C(C)C` it was “inactive”.
In the case of `O=C(O)c1ccccc1` it was “inactive”; in that of `COc1cc(/C=C/c2ccccc2)oc(=O)c1`, “inactive”; in that of `COCC(=O)O`, “inactive”.
As for `CCO[Si](CCCN)(OCC)OCC`, the Potency entry was “inactive”.
As to `O=C(O)c1ccccc1C(c1ccc(O)cc1)c1ccc(O)cc1`, the Potency entry is “inactive”.
To `O=[N+]([O-])c1cccc(Cl)c1Cl` belongs “inactive”; to `C=Cc1ccccc1Cl`, “inactive”.
To `Nc1ccc(S(=O)(=O)O)cc1` belongs “inactive”; to `CCCCC(CC)CN` (stereo not given), “inactive”.
On to `CCC(C)c1ccccc1O` (stereo not given), for which the Potency result is “inactive”.
Consider `Cc1cccc([N+](=O)[O-])c1C`, for which the Potency entry was “inactive”.
`COc1ccc(/C=C/c2cc(OC)cc(=O)o2)cc1`: the Potency entry is “inactive”.
Turning to `CCCCOCCO`, the Potency result is “inactive”.
To `c1ccccc1` belongs “inactive”; to `CCO`, “inactive”; to `O=C(O)c1ccc(O)cc1O`, “inactive”.
As for `Nc1ccc(Cl)cc1Cl`, the Potency entry is “inactive”.
Take `c1ccc2c(c1)c1cccc3ccc4cccc2c4c31`: the Potency entry is “inactive”.
To `NC1=NC(S)C2N=CN=C2N1` (stereo not given) belongs 7.94 µM (active); to `O=NO`, “inactive”.
In the case of `COc1ccc2nc(N)sc2c1` it was “inactive”.
On to `C=CCOC(=O)c1ccccc1C(=O)OCC=C`, for which the Potency result was “inactive”.
To `Cc1c(N=C=O)cccc1N=C=O` belongs “inactive”; to `C=CC(=C)CCC=C(C)C`, “inactive”; to `CCCCCCCCCCCC(=O)O`, “inactive”.
In the case of `O[C@@H]([C@H](O)[C@@H](O)CBr)[C@@H](O)CBr`, the Potency entry is “inactive”.
In the case of `c1ccc2c(c1)[nH]c1ccccc12` it was “inactive”; in that of `O=C(/C=C/c1ccc(O)c(O)c1)O[C@@H](C(=O)O)[C@@H](OC(=O)/C=C/c1ccc(O)c(O)c1)C(=O)O`, “inactive”; in that of `C=C(C)C1CC=C(C)C(O)C1` (stereo not given), “inactive”.
For `CC1(C)CC(N=C=O)CC(C)(CN=C=O)C1` (stereo not given), the Potency result was “inactive”.

Source of the values: PubChem BioAssay (NCATS).
